Each structure is given as a SMILES string. For part of these data: Entries with a potency or affinity are not part of this list.

Holding throughout (set-up): scale not given: direction of the effect not stated beside the values
Assay [1] deals with Protein translocase subunit SecA (Escherichia coli (strain K12)) (UniProt P10408). Briefly: Assay to Identify E. coli SecA ATPase Inhibitors. The format is functional. The conditions noted are these: 30 µM.
Assay [2] concerns the target T1, Ubiquitin-activating enzyme e1, putative (Leishmania donovani (strain BPK282A1)) (UniProt E9BSI1).
T1 sequence (whole entry): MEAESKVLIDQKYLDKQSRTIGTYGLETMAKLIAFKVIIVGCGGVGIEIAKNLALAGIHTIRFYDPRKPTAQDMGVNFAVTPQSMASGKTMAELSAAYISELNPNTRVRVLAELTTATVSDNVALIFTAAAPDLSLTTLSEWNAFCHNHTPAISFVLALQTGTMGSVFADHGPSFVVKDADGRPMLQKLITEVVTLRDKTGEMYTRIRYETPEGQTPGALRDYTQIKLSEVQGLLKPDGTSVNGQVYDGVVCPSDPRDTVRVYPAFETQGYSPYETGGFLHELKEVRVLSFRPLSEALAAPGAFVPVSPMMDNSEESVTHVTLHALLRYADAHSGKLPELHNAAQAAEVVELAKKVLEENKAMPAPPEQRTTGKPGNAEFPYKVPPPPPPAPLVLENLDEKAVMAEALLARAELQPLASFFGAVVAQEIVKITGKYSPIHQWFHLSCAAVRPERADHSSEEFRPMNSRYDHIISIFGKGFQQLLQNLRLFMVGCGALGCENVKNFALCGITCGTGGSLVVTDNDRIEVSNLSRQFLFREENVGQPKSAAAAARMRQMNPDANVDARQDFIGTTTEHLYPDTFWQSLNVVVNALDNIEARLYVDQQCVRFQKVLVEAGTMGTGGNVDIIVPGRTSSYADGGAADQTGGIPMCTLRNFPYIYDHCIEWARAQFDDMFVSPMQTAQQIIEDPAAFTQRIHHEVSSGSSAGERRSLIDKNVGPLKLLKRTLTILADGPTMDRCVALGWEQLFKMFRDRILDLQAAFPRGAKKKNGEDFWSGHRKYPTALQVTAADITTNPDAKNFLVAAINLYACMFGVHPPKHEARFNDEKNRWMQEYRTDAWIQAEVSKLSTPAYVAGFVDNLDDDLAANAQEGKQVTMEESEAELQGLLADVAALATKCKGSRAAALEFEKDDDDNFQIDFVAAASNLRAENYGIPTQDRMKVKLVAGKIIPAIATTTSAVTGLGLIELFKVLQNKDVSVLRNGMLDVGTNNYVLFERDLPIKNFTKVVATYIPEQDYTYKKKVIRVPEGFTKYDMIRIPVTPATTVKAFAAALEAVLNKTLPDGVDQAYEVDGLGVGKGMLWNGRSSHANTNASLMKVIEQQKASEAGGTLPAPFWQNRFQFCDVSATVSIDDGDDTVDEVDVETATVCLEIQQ
Briefly: Leishmania donovani Ubiquitin Activating Enzyme (LdE1). The class given is functional. The conditions noted are these: 30 µM.

The target of assay [3] is AMP-activated protein kinase, AMPK (Homo sapiens) (UniProt P54646+O43741+P54619+Q9UGJ0+Q9Y478+Q13131+Q9UGI9). Briefly: AMP-dependent Kinase enzyme assay. An in vitro enzyme assay that detects ADP turnover that is directly proportional to AMPK activity. This uses naive AMPK that is activated during the assay with MK-8722. The class given is functional. The conditions noted are these: 30 µM.

Assay [4] deals with Sialic acid-binding Ig-like lectin 9 (Homo sapiens) (UniProt Q9Y336). Kind of assay: Hs-Siglec9 ALPHAscreen SOP 20170721. The conditions noted are these: 10 µM. Background: Alpha assays give light when donor and acceptor beads are brought close together.
Sialic acid-binding Ig-like lectin 9 (Homo sapiens), sequence (Q9Y336 whole entry): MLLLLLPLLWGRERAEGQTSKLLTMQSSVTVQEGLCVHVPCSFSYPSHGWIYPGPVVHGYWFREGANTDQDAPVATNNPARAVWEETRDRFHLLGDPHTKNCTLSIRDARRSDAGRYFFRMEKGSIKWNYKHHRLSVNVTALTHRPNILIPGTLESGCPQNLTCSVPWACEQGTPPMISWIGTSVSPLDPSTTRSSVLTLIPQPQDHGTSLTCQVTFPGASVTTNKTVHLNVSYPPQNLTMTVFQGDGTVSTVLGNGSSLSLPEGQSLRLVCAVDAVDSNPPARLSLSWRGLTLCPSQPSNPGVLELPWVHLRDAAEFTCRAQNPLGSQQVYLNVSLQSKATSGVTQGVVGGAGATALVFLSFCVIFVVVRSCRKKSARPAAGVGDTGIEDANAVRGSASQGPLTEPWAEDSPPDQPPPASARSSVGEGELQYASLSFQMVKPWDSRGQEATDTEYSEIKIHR
The test system of assay [5] is Trypanosoma cruzi. Briefly: Trypanosoma cruzi phosphomannomutase and mannose-1-phosphate guanylyltransferase assay. The format is functional. The conditions noted are these: 10 µM.
Assay [6] concerns the target T2, Arginase-2, mitochondrial (Homo sapiens) (UniProt P78540).
T2 sequence (whole entry): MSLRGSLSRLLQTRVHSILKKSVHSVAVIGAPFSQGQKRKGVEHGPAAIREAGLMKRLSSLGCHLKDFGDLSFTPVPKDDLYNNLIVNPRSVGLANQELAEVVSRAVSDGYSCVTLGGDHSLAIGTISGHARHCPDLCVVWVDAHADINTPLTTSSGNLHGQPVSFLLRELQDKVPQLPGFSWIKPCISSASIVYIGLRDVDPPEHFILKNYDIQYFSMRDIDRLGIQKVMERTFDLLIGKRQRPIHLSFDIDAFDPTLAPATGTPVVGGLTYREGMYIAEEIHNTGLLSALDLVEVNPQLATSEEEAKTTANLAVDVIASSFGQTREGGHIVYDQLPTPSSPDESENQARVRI
Briefly: in vitro enzyme assay to detect the production of urea directly proportional to the activity of Arginase II. Also: in the data most compounds retested in dose-response had high values. To be noted: 33.3 µM. The format is functional.

The target in assay [7] is T3, Proteasome subunit beta (Trypanosoma cruzi) (UniProt O96673).
T3 sequence (whole entry): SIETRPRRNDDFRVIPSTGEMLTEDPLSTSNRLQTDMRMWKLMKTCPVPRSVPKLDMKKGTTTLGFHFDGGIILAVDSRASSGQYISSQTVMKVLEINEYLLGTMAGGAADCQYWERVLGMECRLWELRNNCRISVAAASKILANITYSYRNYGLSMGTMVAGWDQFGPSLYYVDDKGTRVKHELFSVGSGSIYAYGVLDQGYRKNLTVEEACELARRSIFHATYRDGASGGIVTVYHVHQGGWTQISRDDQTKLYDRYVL
Kind of assay: Trypanosoma cruzi proteasome chymotrypsin-like activity (TcProtChymo) assay. Also: in the data most compounds retested in dose-response had high values. The format is functional. The conditions noted are these: 9.37 µM.

The species named for assay [8] is Homo sapiens. Kind of assay: To identify inhibition of the IFN signalling (Jak-Stat) pathway via expression of an eGFP reporter gene under the control of an IFN-stimulated response element (ISRE) containing MxA promoter. The format is functional. To be noted: 30 µM. (Reporter assays use an easily measured gene product as a stand-in for the process of interest.)

Assay [9] deals with T4, Tyrosyl-tRNA synthetase, putative (Trypanosoma cruzi (strain CL Brener)) (UniProt Q4DSP6).
T4 sequence (whole entry): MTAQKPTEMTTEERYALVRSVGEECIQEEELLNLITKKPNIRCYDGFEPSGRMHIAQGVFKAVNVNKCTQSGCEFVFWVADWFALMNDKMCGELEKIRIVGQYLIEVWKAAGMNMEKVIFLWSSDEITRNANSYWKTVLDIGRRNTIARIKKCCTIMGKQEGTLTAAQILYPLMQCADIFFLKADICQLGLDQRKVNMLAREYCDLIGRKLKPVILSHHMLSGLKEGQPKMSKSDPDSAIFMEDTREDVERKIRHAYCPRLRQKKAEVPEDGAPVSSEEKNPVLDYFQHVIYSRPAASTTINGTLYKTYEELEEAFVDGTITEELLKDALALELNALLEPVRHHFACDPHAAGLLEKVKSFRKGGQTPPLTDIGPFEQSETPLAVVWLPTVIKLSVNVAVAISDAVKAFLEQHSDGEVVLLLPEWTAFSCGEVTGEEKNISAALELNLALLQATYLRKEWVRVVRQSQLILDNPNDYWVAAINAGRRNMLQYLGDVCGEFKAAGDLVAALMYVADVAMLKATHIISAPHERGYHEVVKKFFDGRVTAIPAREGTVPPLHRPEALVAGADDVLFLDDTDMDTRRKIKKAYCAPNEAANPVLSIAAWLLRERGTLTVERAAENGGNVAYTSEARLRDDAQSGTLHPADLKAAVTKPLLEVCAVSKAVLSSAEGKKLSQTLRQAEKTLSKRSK
Briefly: Trypanosoma cruzi tyrosyl tRNA synthetase (TcYRS) _High Tyrosine SOP. Also: in the data most compounds retested in dose-response had high values. The format is functional. The conditions noted are these: 30 µM.

The target of assay [10] is T4, Tyrosyl-tRNA synthetase, putative (Trypanosoma cruzi (strain CL Brener)). Briefly: Trypanosoma cruzi tyrosyl tRNA synthetase (TcYRS) SOP. The class given is functional. To be noted: 30 µM.
The target of assay [11] is Chromo domain-containing protein 1 (Saccharomyces cerevisiae (strain ATCC 204508 / S288c) (Baker's yeast)) (UniProt P32657). Briefly: ScCHD-1 Enzyme Inhibition Assay. Also: in the data most compounds retested in dose-response had high values. The format is functional. To be noted: 30 µM.
Chromo domain-containing protein 1 (Saccharomyces cerevisiae (strain ATCC 204508 / S288c) (Baker's yeast)), sequence (P32657 whole entry, the tested form may be a part): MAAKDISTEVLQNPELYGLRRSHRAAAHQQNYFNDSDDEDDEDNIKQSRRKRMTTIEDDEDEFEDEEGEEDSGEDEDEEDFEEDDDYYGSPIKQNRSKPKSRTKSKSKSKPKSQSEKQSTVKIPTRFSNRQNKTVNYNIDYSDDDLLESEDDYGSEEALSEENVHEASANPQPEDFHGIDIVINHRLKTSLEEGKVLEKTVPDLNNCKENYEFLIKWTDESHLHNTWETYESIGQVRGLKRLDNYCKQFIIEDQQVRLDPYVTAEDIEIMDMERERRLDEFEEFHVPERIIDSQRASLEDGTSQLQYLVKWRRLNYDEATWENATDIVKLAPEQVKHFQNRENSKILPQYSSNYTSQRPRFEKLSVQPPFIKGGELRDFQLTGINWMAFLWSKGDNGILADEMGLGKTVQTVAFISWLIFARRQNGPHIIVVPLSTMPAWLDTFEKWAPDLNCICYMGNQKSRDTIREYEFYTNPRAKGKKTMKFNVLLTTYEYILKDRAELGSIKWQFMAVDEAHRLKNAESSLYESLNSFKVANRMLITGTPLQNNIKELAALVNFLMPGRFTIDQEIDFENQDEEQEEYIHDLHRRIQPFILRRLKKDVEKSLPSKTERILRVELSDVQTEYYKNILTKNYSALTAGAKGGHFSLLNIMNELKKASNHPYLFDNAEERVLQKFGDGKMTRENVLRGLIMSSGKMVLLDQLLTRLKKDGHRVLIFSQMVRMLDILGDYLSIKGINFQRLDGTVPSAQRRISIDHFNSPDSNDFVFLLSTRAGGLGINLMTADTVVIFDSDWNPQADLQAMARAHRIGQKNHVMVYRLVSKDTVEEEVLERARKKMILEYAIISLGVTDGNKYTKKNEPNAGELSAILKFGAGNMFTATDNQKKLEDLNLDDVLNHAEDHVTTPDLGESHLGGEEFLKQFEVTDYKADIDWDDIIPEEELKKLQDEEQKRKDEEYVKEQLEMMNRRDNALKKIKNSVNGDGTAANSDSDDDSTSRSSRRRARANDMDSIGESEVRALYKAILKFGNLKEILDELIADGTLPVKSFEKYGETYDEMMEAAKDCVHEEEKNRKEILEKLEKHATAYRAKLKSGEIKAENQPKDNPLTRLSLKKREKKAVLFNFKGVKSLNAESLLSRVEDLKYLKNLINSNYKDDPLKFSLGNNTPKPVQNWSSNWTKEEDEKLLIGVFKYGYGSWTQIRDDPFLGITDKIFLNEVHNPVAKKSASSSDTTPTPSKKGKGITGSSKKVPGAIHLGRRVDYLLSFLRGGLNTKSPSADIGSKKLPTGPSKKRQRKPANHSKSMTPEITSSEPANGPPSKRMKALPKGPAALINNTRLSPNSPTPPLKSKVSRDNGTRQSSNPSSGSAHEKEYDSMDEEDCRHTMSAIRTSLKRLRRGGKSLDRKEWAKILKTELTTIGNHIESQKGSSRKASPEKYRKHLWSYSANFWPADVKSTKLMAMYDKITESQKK

Protein translocase subunit SecA (Escherichia coli (strain K12)), sequence (P10408 whole entry): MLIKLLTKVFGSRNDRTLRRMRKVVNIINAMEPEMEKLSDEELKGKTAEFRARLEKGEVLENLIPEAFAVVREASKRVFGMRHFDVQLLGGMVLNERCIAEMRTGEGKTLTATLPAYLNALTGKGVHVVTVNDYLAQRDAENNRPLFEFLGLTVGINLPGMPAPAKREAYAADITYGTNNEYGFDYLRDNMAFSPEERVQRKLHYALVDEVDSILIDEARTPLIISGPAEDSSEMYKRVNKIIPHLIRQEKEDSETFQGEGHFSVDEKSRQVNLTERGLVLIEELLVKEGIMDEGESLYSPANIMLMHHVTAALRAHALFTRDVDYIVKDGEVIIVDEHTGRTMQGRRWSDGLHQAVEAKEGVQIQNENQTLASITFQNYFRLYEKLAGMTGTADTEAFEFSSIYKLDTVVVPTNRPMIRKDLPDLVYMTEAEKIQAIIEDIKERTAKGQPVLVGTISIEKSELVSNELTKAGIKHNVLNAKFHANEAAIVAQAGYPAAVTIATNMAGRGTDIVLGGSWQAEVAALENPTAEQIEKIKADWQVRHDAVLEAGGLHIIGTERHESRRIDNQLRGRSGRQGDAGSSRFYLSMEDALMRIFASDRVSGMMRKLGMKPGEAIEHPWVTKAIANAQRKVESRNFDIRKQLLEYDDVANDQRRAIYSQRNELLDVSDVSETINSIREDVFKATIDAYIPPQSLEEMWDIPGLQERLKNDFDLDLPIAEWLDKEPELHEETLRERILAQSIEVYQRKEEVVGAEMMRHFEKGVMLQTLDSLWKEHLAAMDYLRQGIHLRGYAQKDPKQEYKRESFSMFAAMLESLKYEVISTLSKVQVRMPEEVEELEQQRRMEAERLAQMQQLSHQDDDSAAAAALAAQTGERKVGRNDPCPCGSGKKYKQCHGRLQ

`c1ccc2c(N3CCCCC3Cn3cncn3)ncnc2c1` (centres undefined): the Percent Effect in assay [1] was -4.99%; in assay [2], 2.67%; in assay [3] it was -0.541%; in assay [4], 0.114%; in [5], -0.876%; in assay [6], 3.12%. The Percent Effect in [7] was 8.54%; in assay [8] it was 16.2%; in [9], 2.73%; in assay [10] it was 6.17%; in assay [11], -6.35%.

With `Cc1nnsc1C(=O)N1CCC2(CC1)c1nc[nH]c1CCN2CC(C)C`, the Percent Effect in [1] was -4.82%; in assay [2], 5.33%; in [3] it was -0.152%; in assay [4] it was -8.33%; in assay [5], -1.46%; in assay [6] it was -2.08%. For the same compound, the Percent Effect in assay [7] was 12.4%; in assay [8], -1.57%; in assay [9], 1.64%; in [10] it was 6.17%; in assay [11] it was -5.05%.

In the case of `CCN1CC(C(=O)NC(C)(C)CC(C)(C)C)CC1=O` (centres undefined), the Percent Effect is -3.13% in assay [1]; 10.8% in [2]; -0.778% in assay [3]; 22.8% in assay [4]; 4.4% in assay [5]; 21.1% in assay [6]. Also, the Percent Effect in [7] is 5.06%; in [8], -0.424%; in [9], 5.38%; in assay [10], 8.64%; in assay [11] it was -10.2%.

Take `COc1ccccc1C(O)CNCc1c(C(C)C)nn(C)c1N(C)C` (centres undefined): the Percent Effect was -5.07% in assay [1]; 15.6% in assay [2]; -1.45% in assay [3]; 1.4% in assay [4]; 1.31% in [5]; 1.07% in [6]. Besides, the Percent Effect was 4.9% in [7]; -5.4% in assay [8]; 11.7% in assay [9]; 14.6% in assay [10]; -10.1% in [11].

`CCNC(=O)c1ccc(N2CCCC(c3nccn3C(C)C)C2)nc1` (centres undefined): the Percent Effect in assay [1] is -2.94%; in [2], 8%; in assay [3] it was -3.44%; in assay [4], 14.3%; in [5] it was 5.16%; in assay [6], 20.3%. Moreover, the Percent Effect was 11.2% in assay [7]; 6.3% in assay [8]; 3.83% in [9]; 11.1% in assay [10]; -4.72% in assay [11].

As to `c1cnn(CC2CN(Cc3ccc(-n4ccnc4)cc3)CCO2)c1` (centres undefined), the Percent Effect was -2.02% in assay [1]; 17.7% in assay [2]; -6.89% in [3]; 4.49% in assay [4]; 3.68% in [5]; 0.76% in assay [6]. The Percent Effect in assay [7] was 6.14%; in [8], 0.886%; in assay [9], 9.36%; in [10], 24.1%; in [11] it was -2.59%.

Regarding `Cc1cc(C)n(-c2ccc(CNCc3ccc(OC(C)C)cc3)cn2)n1`, the Percent Effect is -0.648% in assay [1]; 13.2% in assay [2]; -0.778% in [3]; -0.618% in [4]; 6.01% in assay [5]; -3.06% in [6]. In addition, the Percent Effect in assay [7] was 15.5%; in [8] it was 20.5%; in [9], 13.2%; in assay [10] it was 19.5%; in [11], -10.2%.

`Cc1cc(C)n(-c2cncc(NCCNC(=O)CC3CCCC3)n2)n1`: the Percent Effect was -5.92% in assay [1]; 5.41% in assay [2]; 16.2% in [3]; 27.9% in assay [4]; 0.489% in assay [5]; 1.24% in assay [6]. For the same compound, the Percent Effect was 8.67% in assay [7]; -10.2% in assay [8]; 1.07% in [9]; 8.64% in [10]; -4.7% in [11].

Turning to `COc1cccc(COCC(=O)N2CCN(CC(C)(C)O)CC2)c1`, the Percent Effect was 1.47% in [1]; -5.26% in assay [2]; 7.35% in assay [3]; 8.14% in [4]; -3.76% in [5]; 6.51% in [6]. The Percent Effect in assay [7] was -0.167%; in [8] it was 21%; in [9], 1.47%; in assay [10], -2.44%; in assay [11], -5.7%.

(Values after ChEMBL document CHEMBL3988442, “University of Dundee, Small-Polar-MMV Screening Library” (2021).)
